Shown are actives, neighbours in structure and some others; about 3% of the full set was active somewhere.
Nrf2 activator = activates Nrf2 signaling; AREc32 ARE-luciferase reporter (MCF7-derived line), luminescence, 24 h; Potency, µM (doses to about 46.1 µM), most hits filed as activators; 410,000 compounds, 0.31% hits; note: nearly all actives have a fitted effect of over 65% in size
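AREc32_Fluc, 1000 cells/well, OPTI-MEM + 5% FBS, o/n 37 deg C 5% CO2; 23 nL cpd by pin tool, 24 hr; Steady-Glo 30 min RT, luminescence.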
DRD3 antagonist = antagonists of human D3 dopamine receptor | P35462 | D3R cells, DiscoveRx beta-arrestin luminescence, antagonist mode; stronger effect = lower value | max response, negative = inhibition, % | 360,000 compounds, 2.5% hits; in the data active = max response below about -50%; inconclusive = no clear call, values can overlap the other calls
Target sequence (P35462 whole entry, looked up): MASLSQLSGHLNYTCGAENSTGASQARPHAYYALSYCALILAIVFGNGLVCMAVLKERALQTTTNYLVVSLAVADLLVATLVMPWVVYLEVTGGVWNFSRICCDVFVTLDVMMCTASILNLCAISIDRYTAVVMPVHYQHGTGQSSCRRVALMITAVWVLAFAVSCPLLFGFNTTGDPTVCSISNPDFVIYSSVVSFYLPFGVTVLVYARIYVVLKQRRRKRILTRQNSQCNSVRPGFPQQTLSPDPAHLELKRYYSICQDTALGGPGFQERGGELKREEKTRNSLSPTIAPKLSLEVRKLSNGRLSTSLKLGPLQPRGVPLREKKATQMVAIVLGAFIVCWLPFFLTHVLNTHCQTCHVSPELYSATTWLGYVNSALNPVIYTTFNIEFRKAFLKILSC
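Cells expressing the human receptor were seeded at 1500 cells/well, incubated overnight at 37 degrees C in 5% CO2, then exposed to library compounds with dopamine controls for 90 minutes at 37 degrees C before luminescent detection.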
GRP78 ERSR act = ER stress response induction in glioma. Potency, µM, actives largely listed as activators. 420,000 compounds, 0.02% hits. U87-MG GRP78 promoter luciferase reporter, 16 h; note: series mostly up to about 76 µM; nearly all actives have a fitted effect of over 35% in size
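Stably transfected U87-MG glioma cells carrying a GRP78-based luciferase sensor; 16 h compound incubation. Luminescence end-point read 10 min after Bright-Glo addition at room temperature.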
D3 ag = agonists of human D3 dopamine receptor; 410,000 compounds, 0.58% hits; D3R DiscoveRx beta-arrestin cells, luminescence, 90 min; AID 652048; max activation, %; in the data active = max activation above about 30%
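Cells at 1500/well, incubated overnight, then treated with pinned compounds (dopamine as control) for 90 min at 37 degrees C. DiscoveRx reagent added for 30 - 60 minutes at room temperature; luminescence read.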
A number is an active result; - = inactive; ? = inconclusive; . = not tested or not shown; [ ] = dose if it differs, or a comment. Unless noted, calls come from the whole dose curve; as a rule, active = well fitted curve in the direction sought with a large enough effect; inconclusive = small, poorly fitted or top-dose-only effect, or another doubt; inactive = no such curve, though single readings can be large; an effect the other way counts as inactive or inconclusive.

SMILES	Nrf2 activator	DRD3 antagonist	GRP78 ERSR act	D3 ag
CCc1ccc(/C=C\C(=O)N2CCc3ccccc3C2)cc1	-	-	-	-
CCCn1c(=O)c(C(=O)Nc2cccc(C)n2)c(O)c2ccccc21	-	-	-	-
CCCSc1ncc(Cl)c(C(=O)Nc2ccc(S(=O)(=O)N(C)c3ccccc3)cc2)n1	-	.	.	-
CC1=NN(c2nc(C)cc(C)n2)C(=O)C1CCC(C)C (centres undefined)	-	-60	-	-
CC1=C/C(=C(\c2cc(C)c(O)c(Br)c2)c2ccccc2S(=O)(=O)O)C=C(Br)C1=O	-	-52	-	-
CC(C)(C)OC(=O)CNC(=O)c1[nH]cnc1C(=O)NCC(=O)OCc1ccccc1	-	-	-	71
COc1ccc(N2CCN(CCCNC(=O)c3ccc(CS(=O)(=O)c4ccc(OC)cc4)o3)CC2)cc1	-	-	-	-
Cn1nccc1C(=O)NCC1CCC2(CCN(Cc3ccc(-c4ccc(Cl)cc4)o3)CC2)O1 (centres undefined)	.	.	-	.
Cc1ccc(NCc2nnc(SCCN3CCCCC3)n2CC2CCCO2)c(C)c1 (centres undefined)	-	-54	-	-
C[C@@H]1CN([C@@H](C)CO)C(=O)c2cccc(NC(=O)Nc3ccc(F)cc3)c2O[C@@H]1CN(C)Cc1ccc(Oc2ccccc2)cc1	-	-70.7	-	-
CCCCCn1c(CN2CCN(C(=O)OCC)CC2)nc2c1c(=O)n(C)c(=O)n2C	-	-	-	-
CN(CCOc1cccc2ccccc12)Cc1ccccc1	-	-75.5	-	-
CCOC(=O)C1Nc2ccccc2C2c3ccccc3CC12 (centres undefined)	-	-	-	-
O=C(N=Nc1c(O)[nH]c2ccc(Br)cc12)c1ccccc1-n1cccc1	-	-	-	-
CC(C)CCCC(C)CCCC(C)CCCC(C)C(=O)O (centres undefined)	.	.	-	.
COc1ccc(C2CC(c3ccccc3)Oc3c(C)ccc(C)c32)cc1 (centres undefined)	.	.	-	.
CN1Cc2cccc3c2C(Cc2ccccc2S3)C1 (centres undefined)	-[9.22 µM]	-64	-	-
CC1CN(CCOc2cccc(Oc3ccccc3)c2)CC(C)O1 (centres undefined)	-	-	-	-
CSc1nsc(SC)c1NC(=O)OCCc1ccccn1	-	-	-	-
CCCCCc1cc(O)c2c(C)cc(=O)oc2c1	-	-	-	-
O=C1CC(c2ccccc2)CC(O)=C1C=NCc1ccccc1Cl (centres undefined)	-	-92	-	-
O=C(NCC(c1ccco1)N1CCN(c2ccccc2F)CC1)c1cccs1 (centres undefined)	-	-	-	-
COc1cccc(-c2cc(C(=O)NCC3CCCO3)c3cc(C)cc(C)c3n2)c1 (centres undefined)	-	-	-	66
N#Cc1cccc(C(c2nnnn2CCc2ccccc2)N2CCN(C3CCCCC3)CC2)c1 (centres undefined)	-	-	-	-
CS(=O)(=O)N(CC(=O)NCC1CCCO1)c1cc(Cl)cc(Cl)c1 (centres undefined)	-	-97	-	-
SMILES	Nrf2 activator	DRD3 antagonist	GRP78 ERSR act	D3 ag
COc1cc(-c2nn3c(Cc4ccccc4)nnc3s2)cc(OC)c1OC	-	-	-	31
O=[N+]([O-])c1ccc(Oc2ccc(N=C=S)cc2)cc1	.	.	-	-
CO/N=C(\C(=O)N[C@@H]1C(=O)N2C(C(=O)[O-])=C(C[n+]3cccc4c3CCCC4)CS[C@H]12)c1csc(N)n1	.	.	-	.
O=Nc1c(O)[nH]c2c(Cl)c(Cl)ccc12	.	.	-	.
CCCn1cnnc1CNC(=O)[C@H]1O[C@@H](n2ccc(N)nc2=O)[C@H](O)[C@@H]1O	-	-	.	-
C=CCN1CC[C@@H](O)C(=C)S1(=O)=O	.	.	-	.
Cc1nc(C)n(CC(=O)N2CCOc3ccc(CN4CCN(C)C[C@@H]4c4ccccc4)cc3C2)n1	.	.	-	.
CCCCNCCCCOc1ccccc1	-	?	-	-
Cc1c(CCNC(=O)c2ccco2)sc2nc(-c3ccc(F)cc3)nn12	-	.	-	-
OCCNc1nc(Nc2ccccc2)nc2ccccc12	-	-	31.6µM	-
Cc1nc2sccn2c1CN1CCOc2ccc(CN3CCN(c4ccc(F)cc4)CC3)cc2C1	.	.	-	.
CC(=O)NC(NC(=S)Nc1ccccc1Br)C(Cl)(Cl)Cl (centres undefined)	-	-	-	-
CCN(CCNC(=O)C1CCCN(S(=O)(=O)c2cnc[nH]2)C1)c1ccccc1 (centres undefined)	-	-	-	-
COc1ccc(Br)cc1CNc1ccc(O)cc1	-	-66.4	?	-
O=C(NCc1ccccc1)NC1CC2CCC(C1)N2Cc1ccco1 (centres undefined)	-	-	-	-
O=C(NNC1=Nc2ccccc2SC1)c1ccccc1F	-	-	-	-
O=C(C1CC12CCN(Cc1cccc3cccnc13)CC2)N1CCN(Cc2cccs2)CC1 (centres undefined)	.	.	-	.
CCCCn1c(SCC(=O)c2ccccc2)nc2ccsc2c1=O	-	-	-	58.8
CC[C@@H](c1ccccc1)n1c(=O)n2n(c1=O)[C@H]1[C@H](O)[C@H]3O[C@@H]3/C(=N/OC[C@@H](O)COCc3ccco3)[C@@H]1CC2	.	.	-	.
O=C(NN1C(=O)/C(=C/c2ccc(O)c([N+](=O)[O-])c2)SC1=S)c1ccccc1Cl	-	-74	-	-
O=C(NC1CCN(Cc2ccccc2)CC1)c1ccc(CS(=O)c2ccccc2Cl)o1 (centres undefined)	-	-117.0	-	-
CC(Cc1cccc(C(F)(F)F)c1)NCCOC(=O)c1ccccc1 (centres undefined)	-	-98.8	-	-
O=C(c1ccc(F)cc1)N1CCC(c2ccccc2)C1 (centres undefined)	-	-65	-	-
CCN(CC)CCNC(=O)C1CCC(=O)N(c2ccc(OC)cc2)C1c1ccc(F)cc1 (centres undefined)	-	-67	-	-
CCOc1ccccc1C(=O)NCCCN1CCN(CCCNC(=O)c2ccccc2OCC)CC1	-	-53	-	-
SMILES	Nrf2 activator	DRD3 antagonist	GRP78 ERSR act	D3 ag
Cn1c(=O)n(C)c2cc(NS(=O)(=O)c3ccc(F)cc3)c(NCc3ccccc3)cc21	13µM	.	-	-
COC(=O)CC1C(=O)NCCN1C(=O)CN1Cc2ccccc2OC(c2ccccc2)C1 (centres undefined)	.	.	-	.
CC(=O)N1CCN(c2ccc(NC(=O)c3ccc(C(C)(C)C)cc3)cc2)CC1	-	-89	-	-
CCc1ccc(CNC(=O)C2CCCN(c3nnc(C)c4c(C)n(-c5ccc(OC)cc5)nc34)C2)cc1 (centres undefined)	-	.	-	31
CC[C@@]1(C(=O)OC)N[C@H](CN(C)S(=O)(=O)c2ccc(-c3ccccc3)cc2)[C@@H]2C(=O)N(C)C(=O)[C@@H]21	-	-	-	-
C=CCc1ccc(OCCCN2CCCC(C)C2)c(OC)c1 (centres undefined)	-	-78.8	-	-
CCOc1cc(C(=O)NN=C2CCCC2)cc(OCC)c1OCC	-	-51	-	-
Cn1c(NCc2cccc(Br)c2)nc2ccccc21	-	-58	-	-
OC1(c2ccc3c(c2)OCO3)CCN(Cc2ccc(F)cc2)CC1	-	-99	-	-
COCCN=c1scc(-c2ccco2)n1/N=C/c1ccc(O)c(O)c1O	-	-	-	117
O=C(NCCCN1CCc2ccccc2C1)Nc1ccc(Cl)cc1	-	-91.5	-	-
CC[C@H]1OC(=O)C[C@@H](O)[C@H](C)[C@@H](O[C@@H]2O[C@H](C)C[C@H](N(C)C)[C@@H]2O)[C@@H](CC=O)C[C@@H](C)C(=O)/C=C\[C@]2(C)O[C@H]2[C@@H]1C	.	.	-	.
Cc1ccc(-c2nc3sc(CCNC(=O)c4ccco4)c(C)n3n2)cc1	-	.	-	40

Source: PubChem BioAssay
